In PubChem BioAssay AID687028 (Broad Institute, 2013):
Among all 1,400 compounds or so, about 55 (4%) were called active. The rule behind the calls is not given here. Not all results are given here. Potency and affinity values are given separately.

test: A549 cell toxicity, dose response, cytotoxicity control, plate reader, cherry-pick samples (AID 687028); conditions: series mostly up to 19.5 µM; activity change, negative = toxicity: at the top concentration;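 note: cells incubated with compound for three days before reading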

Row | SMILES | activity change, negative = toxicity
1 | COc1ccc(OC)c(NC(=O)NNS(=O)(=O)c2ccc(C)cc2C)c1 | 10.2% (inactive)
2 | Cc1ccc(C)c(NC(=O)CN2C(=O)C3CC=CCC3C2=O)c1 (stereo not given) | 2.15% (inactive)
3 | CC1(C(=O)Nc2cccc(OC(F)(F)F)c2)Cc2c(-c3cccc(C(N)=O)c3)ccnc2O1 (stereo not given) | -15.9% (inactive)
4 | CC1(C(=O)NCc2cccc(C(F)(F)F)c2)CCN1Cc1cc2ccccc2o1 (stereo not given) | 5.37% (inactive)
5 | C[C@H](CO)N1C[C@H](C)[C@@H](CN(C)S(=O)(=O)c2cn(C)cn2)Oc2ccc(NC(=O)Nc3cccc4ccccc34)cc2CC1=O | 4.45% [at 21 µM] (inactive)
6 | O=C(N[C@@H]1c2ccccc2CC[C@@H]1OCc1ccccc1)c1ccc(C(F)(F)F)cc1 | -0.699% (inactive)
7 | CCCn1c(NCc2ccc(N(C)C)cc2)nc2ccccc21 | 3.28% (inactive)
8 | COc1ccc(CNC(=O)COC(=O)CN2C(=O)NC3(CCCC3)C2=O)cc1 | 2.48% (inactive)
9 | CCC(c1nnnn1-c1c(C)cccc1C)N1CCN(C/C=C/c2ccccc2)CC1 (stereo not given) | -4.93% (inactive)
10 | O=C1CCCC(c2ccccc2)N1 (stereo not given) | 1.97% (inactive)
11 | COc1cc(C(=S)N2CCCCC2)ccc1OCC(=O)Nc1ccc(F)cc1 | -0.726% (inactive)
12 | Cc1ccc(NC(=O)CN2CCC(NC(=O)c3cccc(F)c3)CC2)cc1C | 4.03% (inactive)
13 | COc1ccc(CCN2C(=O)CSCC2(C)C(=O)Nc2ccc3c(c2)OCCO3)cc1OC (stereo not given) | 2.93% (inactive)
14 | CCN1CCN(C(=O)C2CC(=O)N(c3ccc(Cl)cc3)C2)CC1 (stereo not given) | 4.04% (inactive)
15 | COc1cccc(N2CC(C(=O)Nc3ccc(F)cc3)CC2=O)c1 (stereo not given) | 3.92% (inactive)
16 | CCOc1ccc(/C=N/n2nnnc2N)cc1OCC | 14.9% (inactive)
17 | CC(C)(C)N(Cc1ccccc1)C(=O)COC(=O)C1CCN(c2ccc(C(F)(F)F)cn2)CC1 | 1.79% (inactive)
18 | CN1CCN(C(=O)c2cc3sc4ccccc4c3s2)CC1 | 3.61% (inactive)
19 | Cc1cc2oc3ccc(NCCCN4CCOCC4)cc3c(=O)c2cc1C | 3.8% (inactive)
20 | COC(=O)CN(c1cc(Cl)ccc1OC)S(=O)(=O)c1ccc(OC)c(OC)c1 | 4.16% (inactive)

Row | SMILES | activity change, negative = toxicity
21 | Cc1ccc(S(=O)(=O)N(C)C)cc1NC(=O)COC(=O)C1CCCC1 | 3.55% (inactive)
22 | O=C(NC1CCCC1)c1nc(-c2c(F)cccc2F)oc1-c1ccccc1 | 4.75% (inactive)
23 | Cc1cccc(C)c1OCC(O)Cn1ccnc1C (stereo not given) | 0.445% (inactive)
24 | CN1CCC(=O)N([C@H](COc2ccccc2)Cc2ccccc2)CC1 | -1.58% (inactive)
25 | Cc1cccc(C(=O)OCC(=O)NCc2ccc(Cl)cc2)c1 | 6.43% (inactive)
26 | O=C(Cc1cn(Cc2ccccc2)c2ccccc12)Nc1ccc(Oc2cccnc2)cc1 | 6.03% (inactive)
27 | COc1ccc(NC(=O)c2cc3ccccc3cc2O)cc1 | 5.07% (inactive)
28 | O=C(Oc1ccccc1)c1ccccc1C(=O)Oc1ccccc1 | 1.83% (inactive)
29 | Cc1ccccc1-c1ccc(C2[C@@H]3CN(C(=O)Cc4ccncc4)C[C@H]2N3)cc1 (stereo not given in full) | 3.86% [at 21 µM] (inactive)
30 | COCCNC(=O)C1(C)CCCN(C(=O)c2ccccc2)C1 (stereo not given) | 0.534% (inactive)
31 | COc1ccc(S(=O)(=O)N2CCC(C(=O)N[C@H](C(=O)NCc3ccccc3)C(C)C)CC2)cc1 | -1.57% (inactive)
32 | CC(C)c1ccc(NC(=O)[C@H](NC(=O)[C@@H]2Cc3ccccc3CN2)c2ccccc2)cc1 | 3.25% (inactive)
33 | COc1ccc2c(C)c(CCC(=O)NC3CC3)c(=O)oc2c1C | 4.32% (inactive)
34 | C[C@@H]1CN([C@H](C)CO)C(=O)Cc2cc(NC(=O)C3CC3)ccc2O[C@H]1CN(C)C(=O)Nc1ccccc1 | 6.32% [at 21 µM] (inactive)
35 | CCc1nnc(N2C(=O)c3ccccc3C2(O)c2ccccc2)s1 (stereo not given) | 0.278% (inactive)
36 | CCN1C(=NCCc2c[nH]c3ccccc23)N[C@@H](c2ccccc2)[C@H](C(=O)OC)[C@H]1C | 3.65% (inactive)
37 | O=C(O)CCCCCCCCc1cn(CCc2c[nH]c3ccccc23)nn1 | 1.36% (inactive)
38 | CCOc1ccc2[nH]c3ncccc3c(=O)c2c1 | 10.9% (inactive)
39 | C[C@@H]1CCCCO[C@@H](CN(C)C(=O)C2CCCCC2)[C@H](C)CN([C@H](C)CO)C(=O)c2cc(NC(=O)c3ccncc3)ccc2O1 | 3.35% (inactive)
40 | C[C@@H]1CCCCO[C@@H](CN(C)S(=O)(=O)c2ccc(F)cc2)[C@@H](C)CN([C@@H](C)CO)C(=O)c2cc(NC(=O)c3ccccc3)ccc2O1 | -0.972% (inactive)

Row | SMILES | activity change, negative = toxicity
41 | O=C1Nc2ccccc2C(=O)N(C2CCCC2)C1C(=O)NC1CC1 (stereo not given) | 2.89% (inactive)
42 | CC(C)(C)NC(=O)c1cccc(NC(=O)c2ccc3c(c2)C(=O)N(C(C)(C)C)C3=O)c1 | 7.87% (inactive)
43 | COc1cc(OC)cc(C(=O)Nc2ccc3nc4n(c(=O)c3c2)CCCC4)c1 | 4.55% (inactive)
44 | O=C(c1ccccc1Cc1ccccc1)N1CCN(S(=O)(=O)c2ccccc2)CC1 | -0.548% (inactive)
45 | Cc1cc2oc(=O)cc(Cn3ccnc3)c2cc1Cl | 5.68% (inactive)
46 | COc1ccc2c3c([nH]c2c1)[C@H](CO)N(C(=O)Nc1cccc(F)c1)CC31CN(S(=O)(=O)c2ccccc2)C1 | -22.3% (inactive)
47 | COc1ccc2c3c([nH]c2c1)[C@H](CO)N(C(C)=O)CC31CN(C(=O)c2cccc(F)c2)C1 | 1.32% (inactive)
48 | O=S(=O)(c1cccs1)N1CCN(c2ccnc3cc(Cl)ccc23)CC1 | 1.26% (inactive)
49 | CN(C[C@H](Cc1ccccc1)N(C[C@@H](CC1CCCCC1)N(CCc1ccccc1)N=O)N=O)N=O | 5.21% (inactive)
50 | CCCCCC(=O)N1C[C@@H](O)[C@H](n2cc(COC(=O)c3ccccc3)nn2)C[C@@H]1c1ccc(C)cc1 | 2.72% (inactive)
51 | O=C(C1CCCCC1)N1C[C@H](O)[C@@H](n2cc(C3CC3)nn2)C[C@@H]1c1ccccc1 | 2.27% (inactive)
52 | Cc1noc(C)c1NC(=O)Nc1ccc2c(c1)C(=O)N([C@@H](C)CO)C[C@@H](C)[C@@H](CN(C)C)OCCCC[C@@H](C)O2 | 6.53% (inactive)
53 | CCOC(=O)N1CCC(NCCNC(=O)c2ccc(F)c(F)c2)CC1 | 3.93% (inactive)
54 | C[C@H](NC(=O)C1CCN(S(=O)(=O)c2ccccc2)CC1)C(=O)NCc1cccnc1 | 0.309% (inactive)
55 | COc1ccc(CN2CCC(C(=O)NC(c3ccc4c(c3)OCO4)c3ccccn3)CC2)cc1 (stereo not given) | -3.27% (inactive)
56 | COc1ccc(C2NC(=O)NC(C)=C2C(=O)Nc2cccc(C)c2C)cc1 (stereo not given) | 1.37% (inactive)
57 | CCN(C[C@H]1N[C@@](C)(C(=O)OC)[C@H]2C(=O)N(C)C(=O)[C@@H]12)S(=O)(=O)c1ccc(-c2ccccc2)cc1 | 0.033% (inactive)
58 | CC(C)CCNC(=O)C1CC(c2ccccc2C(F)(F)F)=NO1 (stereo not given) | -2.08% (inactive)
59 | Cc1cccc(N(CC(=O)NC2CC2)S(=O)(=O)c2ccc(Cl)cc2)c1 | 1.14% (inactive)
60 | COc1ccc2c3c([nH]c2c1)[C@@H](CO)N(Cc1ccc(F)cc1)CC31CN(C(=O)NC(C)C)C1 | -0.014% [at 21 µM] (inactive)
